“And” between values parts separate entries of the source, which are not always exact repeats. Identical values can stand only once. Unmarked numbers belong to inactive results. Results filed as inconclusive are left out. The source made the active and inactive calls. Unless noted, calls follow the shape of the dose curve; as a rule, active = well fitted curve in the direction sought with a large enough effect; inconclusive = small, poorly fitted or top-dose-only effect, or another doubt; inactive = no such curve, though single readings can be large; an effect the other way counts as inactive or inconclusive.
Assays:
[1] = qHTS assay for small molecule agonists of the antioxidant response element (ARE) signaling pathway (AID 651741; active = well fitted activation curve with a large enough effect in the signal ratio; the % refers to the signal ratio; also: potency is read from the fitted curve at half-maximal effect; as to activation: % of control where 0% means no effect)
Outline: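 HepG2 ARE-bla reporter cells, 2,000/well; 5 h settle at 37 C/5% CO2; compound pin transfer (23 nL, DMSO); 16 h at 37 C; LiveBLAzer B/G FRET substrate, 2 h RT; fluorescence intensity read.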

[2] = qHTS assay for small molecule activators of the p53 signaling pathway (AID 651743; active = well fitted activation curve with a large enough effect in the signal ratio, not every such curve was filed as active; the % refers to the signal ratio; also: potency is read from the fitted curve at half-maximal effect; as to activation: series mostly up to about 92 µM; % of control where 0% means no effect); conditions: HCT-116 p53RE-bla, beta-lactamase FRET ratio, 16 h; activation: active compounds read high
Outline: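 Reporter: beta-lactamase driven by p53 response elements, stably integrated in HCT-116 cells. Cells seeded at 4,000/well, 5 h preincubation, compound (DMSO) 16 h at 37 C; B/G FRET substrate 2 h RT; fluorescence intensity read.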

[3] = qHTS assay for small molecule activators of the nuclear factor-kappa B (NF-kB) signaling pathway (AID 651749; active = well fitted activation curve with a large enough effect in the signal ratio; the % refers to the signal ratio; also: series mostly up to about 77 µM; % of control where 0% means no effect); conditions: NF-kB-bla ME-180 cells, beta-lactamase FRET ratio, 16 h; active compounds read high
Outline: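 NF-kB-bla ME-180 cells, 2,000/well; 23 nL compound or DMSO pinned; 16 hr, 37C/5% CO2; beta-lactamase FRET read-out.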

[4] = qHTS assay for environmental chemicals that activate the Aryl hydrocarbon Receptor (AhR) signaling pathway (AID 651777); conditions: 1A2-DRE human hepatoma cells, luciferase, 24 h; activation: active compounds read high; also: % of control where 0% means no effect; nearly all actives have a fitted effect of over 15% in size
Outline: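 Quantitative HTS in stably transfected human liver-derived cells whose luciferase gene sits downstream of the CYP1A2 promoter and dioxin response element. After 24 hr exposure at 37 C, One-Glo luminescence was measured.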

[5] = biological target: Peroxisome proliferator-activated receptor alpha (Homo sapiens) (UniProt Q07869); experiment: qHTS assay for small molecule agonists of the peroxisome proliferator-activated receptor alpha (PPARalpha) signaling pathway (AID 651778); conditions: PathHunter PPARalpha complementation, chemiluminescence, 6 h; active compounds read high; also: % of control where 0% means no effect
Peroxisome proliferator-activated receptor alpha (Homo sapiens), sequence (Q07869 whole entry, looked up, the tested form may be a part): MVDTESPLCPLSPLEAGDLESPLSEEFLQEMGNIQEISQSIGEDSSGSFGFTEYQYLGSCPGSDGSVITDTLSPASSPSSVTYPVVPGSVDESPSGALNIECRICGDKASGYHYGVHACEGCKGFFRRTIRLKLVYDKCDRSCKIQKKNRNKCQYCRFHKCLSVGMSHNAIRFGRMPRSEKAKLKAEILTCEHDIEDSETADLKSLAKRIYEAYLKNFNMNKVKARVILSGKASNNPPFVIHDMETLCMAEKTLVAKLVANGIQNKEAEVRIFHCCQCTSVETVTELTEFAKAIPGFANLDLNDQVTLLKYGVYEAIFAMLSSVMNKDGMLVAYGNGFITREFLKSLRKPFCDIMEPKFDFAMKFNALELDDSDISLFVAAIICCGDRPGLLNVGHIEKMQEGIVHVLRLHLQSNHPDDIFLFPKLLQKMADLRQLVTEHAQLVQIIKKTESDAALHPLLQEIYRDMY
Outline: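 Enzyme-fragment complementation assay in which ligand-bound PPARalpha translocates and forms an active enzyme that generates chemiluminescence. Cells were plated overnight, exposed to compound for 6 hr at 37 C, and then given detection reagent for 60 min at room temperature.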

[6] = biological target: Nuclear receptor ROR-gamma (Homo sapiens) (UniProt P51449); experiment: qHTS assay for small molecule antagonists of the retinoid-related orphan receptor gamma (ROR-gamma) signaling pathway (AID 651802);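 also: CHO cells with doxycycline-induced ROR-gamma expression; luciferase reporter luminescence driven by ROR response element; series mostly up to about 92 µM; % is scaled to controls: 0 for no effect and ±100 for the full control effect; nearly all actives have a fitted effect of over 60% in size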
Nuclear receptor ROR-gamma (Homo sapiens), sequence (P51449 whole entry, looked up): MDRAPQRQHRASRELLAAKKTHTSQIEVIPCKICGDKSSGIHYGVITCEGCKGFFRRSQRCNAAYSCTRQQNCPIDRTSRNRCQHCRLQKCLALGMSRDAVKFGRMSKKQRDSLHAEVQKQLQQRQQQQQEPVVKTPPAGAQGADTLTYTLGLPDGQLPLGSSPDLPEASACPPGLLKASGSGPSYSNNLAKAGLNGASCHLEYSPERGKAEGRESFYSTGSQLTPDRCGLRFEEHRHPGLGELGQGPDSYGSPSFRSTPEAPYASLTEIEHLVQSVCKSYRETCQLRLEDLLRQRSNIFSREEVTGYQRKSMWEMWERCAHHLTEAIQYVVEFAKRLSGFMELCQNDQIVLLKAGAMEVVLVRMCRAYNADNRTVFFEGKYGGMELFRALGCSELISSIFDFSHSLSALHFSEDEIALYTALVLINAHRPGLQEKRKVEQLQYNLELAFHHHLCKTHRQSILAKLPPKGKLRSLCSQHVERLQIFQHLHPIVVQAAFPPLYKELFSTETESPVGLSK
Outline: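 Doxycycline-induced reporter activity in engineered CHO cells (TET-inducible ROR, RORE-LUC) was measured by luminescence after 16hr compound exposure at 37C.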

[7] = biological target: Tumor necrosis factor (Homo sapiens) (UniProt P01375); experiment: qHTS assay to identify small molecules that stimulate Tumor Necrosis Factor-alpha (TNF-alpha) secretion (AID 651757; active = well fitted curve in the direction sought with a large enough effect in the signal ratio; the % refers to the signal ratio; also: 0% is about no effect)
Tumor necrosis factor (Homo sapiens), sequence (P01375 whole entry, looked up): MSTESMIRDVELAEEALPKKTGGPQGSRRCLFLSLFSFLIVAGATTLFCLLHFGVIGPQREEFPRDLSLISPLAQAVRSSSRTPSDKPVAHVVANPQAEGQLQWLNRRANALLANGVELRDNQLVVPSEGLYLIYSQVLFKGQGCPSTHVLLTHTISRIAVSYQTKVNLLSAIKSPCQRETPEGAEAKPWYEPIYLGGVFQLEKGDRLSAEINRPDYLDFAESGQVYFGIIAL
Outline: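 Using 3000 THP-1 cells per well, compounds and controls were applied for 17 hrs at 37 C. Detection followed with two labeled anti-TNF-alpha antibodies (cryptate donor, XL665 acceptor) for 3 hr at room temperature, measured by TR-FRET.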

[8] = qHTS assay for small molecule disruptors of the mitochondrial membrane potential - 5 hr assay (AID 651755; calls by dose curve; also: nearly all actives have a fitted effect of over 40% in size; also: potency is read from the fitted curve at half-maximal effect)
Outline: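 Read-out: ratiometric Mito-MPS fluorescence, green monomer (ex 490/em 535) vs red mitochondrial aggregate (ex 540/em 590). HepG2 cells treated 5 hr at 37C before 30 min dye loading.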

[9] = qHTS assay for small molecule disruptors of the mitochondrial membrane potential - 1 hr assay (AID 651754; calls by dose curve; also: nearly all actives have a fitted effect of over 35% in size; also: potency is read from the fitted curve at half-maximal effect)
Outline: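 In this qHTS format, a 1 hr compound treatment of HepG2 cells precedes Mito-MPS staining, and membrane potential is judged from aggregate (red) against monomer (green) fluorescence intensity.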

Row | Structure (SMILES) | Potency [1] | activation [2] | activation [3] | activation [4] | max response [5] | Potency [6] | outcome [7] | Potency [8] | Potency [9] | Potency [2]
1 | Nc1ccc(O)c(C(=O)O)c1 | inactive | 0.238% and -1.06% | -0.163% and 0.962% | 0.023% and -1.58% | -9.31% and -0.252% | inactive | – | – | – | –
2 | O=C(O)/C=C\C(=O)O | – | -1.58% | -0.21% | – | -3.33% | inactive | inactive | – | – | –
3 | CN(C)CCC(c1ccc(Cl)cc1)c1ccccn1 (stereo unspecified) | – | -2.38% | -0.341% | -0.109% | -7.82% | inactive | inactive | inactive | – | –
4 | CCCCCCCCCCCCCCCCCC(=O)O | inactive | 2.31% and -5.31% and -1.74% | -1.37% and -0.0787% | 0.0234% and 0.947% and 1.53% | 3.29% and 5.21% and -0.146% | inactive | inactive | inactive | inactive | –
5 | CN1[C@@H]2CC[C@H]1CC(OC(=O)C(CO)c1ccccc1)C2 (stereo partly specified) | inactive | – | – | -1.81% | – | – | – | – | – | –
6 | COc1cc(/C=C/C(=O)CC(=O)/C=C/c2ccc(O)c(OC)c2)ccc1O | 25.9 µM (active) | – | – | – | -5.38% | – | – | 5.96 µM (active) | 3.76 µM (active) | 31.6 µM (active)
7 | O=C(O)c1cc(O)c(O)c(O)c1 | – | -4.32% | -0.583% | -0.689% | -13% | inactive | – | inactive | inactive | –
